# Assay results as given in the supplement of paper PMC6555819.
# Test system: PPARg:RXRa 90nM:30nM, anti-RXR (NR concentration 90 nM, RXRa partner concentration 30 nM)
# Assay: PBM binding z-score (relative to random genomic background probes); higher = stronger binding; sequences stand for … in GC…GCGATTGACAGCGTAGAATGAAGG
# In short: (§1)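 Ligand-free nuclear receptor dimers were applied to custom Agilent 4×180K protein-binding microarrays whose double-stranded probes carried direct-repeat seeds, single-nucleotide variants, half-site ablations and random human genomic background sequences in 34-nt variable regions. Incubation lasted 1 h. Binding z-scores were computed against the random background probes from regression-normalized fluorescence.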
row,Sequence,PBM binding z-score
1,ATCTCTAGGTGAAGTTCAGTGAAAGATCGATAGA,1.35
2,CCGACTGGGGCAGAAAGTTTACCATACCATCCGG,-0.116
3,ACAGACAGGTGATGAAGGTAACTAAGGCTATCAT,0.0556
4,GCATGTAGATCAAGGTTAAGAAAGACTAAGCTAA,1.55
5,TCTTGTAGATCAACAGGAGGTCAAGAAAGATCGA,2.35
6,CTTGCTAGGTCAATGGTCAGCTAAAGCAGCTCGC,5.69
7,TCGAGTAGGTTCGTCGGGGCATTCAGCCAACATA,0.64
8,ATCTCTGGGTAACAAGTTCAGTGAAAGAGAGGAC,1.5
9,TAGCCCAGGTCAGATCGGGCCAGTATACGCTATA,-0.038
10,TGTCAAAGTTCAATGGTAACGTAAGTATCCACAC,6.12
11,CGAACGAGGGCATGAGTTGATAGCAAATGCCGAT,0.976
12,CGTCCAAGGTCATAGGAGGTCAGGGAAGACAGAT,4.83
13,GCTGCTTGGTCAACTGATGGTCAGCTAAAGCTCG,-0.725
14,ATCTCTAGGAAACCAAGTTCAGTGAATGCCGAAC,0.082
15,CCTGCTAGGTCATGGTCATCTAATCTACAGTATG,1.85
16,TAGCCTATGTCATTGGGCCAGTATAGTACGCATC,0.065
17,CGAACTAGGTCAGAACAGGACACTGAAGGATGAT,3.43
18,GCTCGGAGGACAAGGTCAGATCTTTGTCCGTAGA,0.769
19,AGAATGAGGTTATTACGATCAGGGAATTGCGGTC,1.11
20,TCATATACGTAAAAGGTGAAAGTCGGTGTGGTAA,4.19

row,Sequence,PBM binding z-score
1,CCTAGTGGGCCACGAAAGGTCATTGATTCAGTGA,4.15
2,TCTTGTAGTTCAATAGAGGTTAAGAAAGTGCGCT,2.06
3,ACAGACAGGTGATAAAGGTAACTCAGGCTATCAT,1.35
4,CCTACTGGGTCATCAGGTCATTGATATCAACGTT,5.99
5,TCATCTAGGTAAAAGGTGAAAGTCGGTGTGGTAA,10.8
6,CAGCCTAGGTCAGGCCCAGTATAGGAGGAACGTT,0.386
7,AATACAGGGTCATCGTAAGCCAGAGTACGCACAG,4.83
8,CCTACTGGGCCACGAACGGTCATTGATTCAGTGA,0.515
9,GCGACTTGGGCAAAGCAGGTTACCATAAGGTTGG,-0.41
10,TCTAGTAGGTTAGTCGGGGCATTCAGCCAACATA,2.8
11,AGAACGAGGGCACGCTCAGTTGATAGCAGAGTAG,0.796
12,CGTACTAGGTCATTGACAGGACAGTGAATAGTAA,4.93
13,ATCGAAAGGTCGAGGTGAGCATAGAGAAAGGGAA,2.84
14,TCATATAGGTAAAGGTGCAAGTCGAACGATATGA,5.79
15,TCTAGTTGGTCACGGAGGTCACTCACGACGGGTA,3.24
16,GCGACTGGGGCATAAGCAGGTTACCATAACTTAA,1.26
17,AATACAGGCTCATCGTAGGCCAGAGTACGCACAG,-0.254
18,CGTACAAGGTCAGCAGGTCAGTGAAAGCGACGTG,3.64
19,ACAGACAGGTGAGTGAAGGGAACTCAGCTGGACG,-0.465
20,CCTACTGGGCCAAAAAGGTCCTTGATGCCGATAA,0.211

# Test system: PPARg:RXRa DBDmut IVT, anti-RXR (DBD mutation: RXRa K156A/R161A, NR concentration 270 nM, RXRa partner concentration 90 nM)
# Assay: as above
# In short: as §1
row,Sequence,PBM binding z-score
1,ATCTCTAGGTGAAGTTCAGTGAAAGATCGATAGA,4.94
2,CCGACTGGGGCAGAAAGTTTACCATACCATCCGG,1.85
3,ACAGACAGGTGATGAAGGTAACTAAGGCTATCAT,-0.224
4,GCATGTAGATCAAGGTTAAGAAAGACTAAGCTAA,1.08
5,TCTTGTAGATCAACAGGAGGTCAAGAAAGATCGA,1.49
6,CTTGCTAGGTCAATGGTCAGCTAAAGCAGCTCGC,5.14
7,TCGAGTAGGTTCGTCGGGGCATTCAGCCAACATA,0.771
8,ATCTCTGGGTAACAAGTTCAGTGAAAGAGAGGAC,2.93
9,TAGCCCAGGTCAGATCGGGCCAGTATACGCTATA,-0.572
10,TGTCAAAGTTCAATGGTAACGTAAGTATCCACAC,-0.339
11,CGAACGAGGGCATGAGTTGATAGCAAATGCCGAT,3.29
12,CGTCCAAGGTCATAGGAGGTCAGGGAAGACAGAT,3.02
13,GCTGCTTGGTCAACTGATGGTCAGCTAAAGCTCG,0.408
14,ATCTCTAGGAAACCAAGTTCAGTGAATGCCGAAC,-0.471
15,CCTGCTAGGTCATGGTCATCTAATCTACAGTATG,4.28
16,TAGCCTATGTCATTGGGCCAGTATAGTACGCATC,0.158
17,CGAACTAGGTCAGAACAGGACACTGAAGGATGAT,7.14
18,GCTCGGAGGACAAGGTCAGATCTTTGTCCGTAGA,-0.309
19,AGAATGAGGTTATTACGATCAGGGAATTGCGGTC,3.27
20,TCATATACGTAAAAGGTGAAAGTCGGTGTGGTAA,2.65

row,Sequence,PBM binding z-score
1,CCTAGTGGGCCACGAAAGGTCATTGATTCAGTGA,5.45
2,TCTTGTAGTTCAATAGAGGTTAAGAAAGTGCGCT,1.53
3,ACAGACAGGTGATAAAGGTAACTCAGGCTATCAT,-0.135
4,CCTACTGGGTCATCAGGTCATTGATATCAACGTT,6.76
5,TCATCTAGGTAAAAGGTGAAAGTCGGTGTGGTAA,5.49
6,CAGCCTAGGTCAGGCCCAGTATAGGAGGAACGTT,0.76
7,AATACAGGGTCATCGTAAGCCAGAGTACGCACAG,2.67
8,CCTACTGGGCCACGAACGGTCATTGATTCAGTGA,5.64
9,GCGACTTGGGCAAAGCAGGTTACCATAAGGTTGG,-0.00446
10,TCTAGTAGGTTAGTCGGGGCATTCAGCCAACATA,4.91
11,AGAACGAGGGCACGCTCAGTTGATAGCAGAGTAG,3.98
12,CGTACTAGGTCATTGACAGGACAGTGAATAGTAA,7.67
13,ATCGAAAGGTCGAGGTGAGCATAGAGAAAGGGAA,0.593
14,TCATATAGGTAAAGGTGCAAGTCGAACGATATGA,3.53
15,TCTAGTTGGTCACGGAGGTCACTCACGACGGGTA,2.58
16,GCGACTGGGGCATAAGCAGGTTACCATAACTTAA,3.36
17,AATACAGGCTCATCGTAGGCCAGAGTACGCACAG,-0.148
18,CGTACAAGGTCAGCAGGTCAGTGAAAGCGACGTG,3.86
19,ACAGACAGGTGAGTGAAGGGAACTCAGCTGGACG,0.124
20,CCTACTGGGCCAAAAAGGTCCTTGATGCCGATAA,3.01
